# Compound activity as filed in PubChem BioAssay.
# ALOX12 inh: Primary qHTS assay for inhibitors of human arachidonate 12S-lipoxygenase (ALOX12): Round 2; purified 12hLO, xylenol orange hydroperoxide absorbance; Potency, µM (doses to about 108 µM), without a hit: at the highest dose activity change, negative = inhibition, usual class: inhibitors; 580,000 compounds, 1.1% hits; AID 1671190, 2021; note: potency is the fitted concentration of half-maximal effect
# Target sequence (P18054 whole entry, looked up): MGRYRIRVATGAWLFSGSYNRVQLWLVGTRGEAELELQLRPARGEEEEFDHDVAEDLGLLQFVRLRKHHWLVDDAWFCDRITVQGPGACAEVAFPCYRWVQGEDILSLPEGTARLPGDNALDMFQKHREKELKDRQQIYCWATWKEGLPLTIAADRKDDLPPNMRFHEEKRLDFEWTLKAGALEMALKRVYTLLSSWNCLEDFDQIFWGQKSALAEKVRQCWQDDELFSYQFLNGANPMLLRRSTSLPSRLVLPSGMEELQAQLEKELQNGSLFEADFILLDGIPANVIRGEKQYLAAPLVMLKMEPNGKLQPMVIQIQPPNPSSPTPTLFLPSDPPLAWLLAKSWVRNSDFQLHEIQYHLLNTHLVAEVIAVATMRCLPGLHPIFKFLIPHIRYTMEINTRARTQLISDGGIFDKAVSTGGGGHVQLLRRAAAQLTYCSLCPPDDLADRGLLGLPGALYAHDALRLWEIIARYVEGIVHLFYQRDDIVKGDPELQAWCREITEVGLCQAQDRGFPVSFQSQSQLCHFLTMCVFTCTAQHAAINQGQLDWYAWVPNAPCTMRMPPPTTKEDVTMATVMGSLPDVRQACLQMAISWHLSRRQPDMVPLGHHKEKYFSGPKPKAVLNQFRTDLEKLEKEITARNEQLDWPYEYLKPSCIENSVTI
#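 Purified human 12hLO (150 nM final) in 25 mM Hepes, 0.01% Triton X-100, pH 7.0 was preincubated 15 min at room temperature with compound. Then 40 uM arachidonic acid was added, 30 min. Hydroperoxide was read by Fe-XO absorbance ratio 573/405 nm.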
# HT1080 IDH1KD tx: qHTS for induction of synthetic lethality in tumor cells producing 2HG: qHTS for the HT-1080-IDH1KD cell line. 360,000 compounds, 2% hits. Potency, µM (doses to about 46.1 µM), without a hit: at the highest dose activity, negative = toxicity, hits mostly cytotoxic. HT-1080 IDH1 knockdown viability, ATP luminescence, 48 h;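 note: potency is the fitted concentration of half-maximal effect; 0% = DMSO wells and -100% = cell-free medium wells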
#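 Cytotoxicity counter-line: IDH1KD HT-1080, 48 h, CellTiter-Glo. Curves classed by r2, magnitude and activity.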
# IL1B secr inh: qHTS for Inhibitors of Inflammasome Signaling: IL-1-beta AlphaLISA Primary Screen. THP-1 LPS/ATP IL-1B secretion, AlphaLISA, 16 h; active compounds read low. activity change, % at 57.5 µM. 360,000 compounds, 4.7% hits; in the data active = activity change below about -50%; inconclusive = mostly about -30% to -49%
#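 Secreted IL-1B measured by AlphaLISA bead assay after 16 h compound exposure of THP-1 cells; compounds (final up to 57.5 uM) added 1 h before LPS (250 ng/mL) and ATP (1.25 mM) stimulation; lower signal means less secretion.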
# DT40 TDP1 CPT: qHTS for Inhibitors of human tyrosyl-DNA phosphodiesterase 1 (TDP1): qHTS in cells in presence of CPT. chicken DT40 Tdp1-/-;hTDP1 cells + 20 nM CPT, ATP luminescence, 48 h. Potency, µM (titrated, usually from 46.2 µM), for the others: at the highest dose activity change, negative = growth inhibition, actives largely listed as inhibitors. 420,000 compounds, 12% hits. AID 686979, 2013; note: potency is the fitted concentration of half-maximal effect; nearly all actives have a fitted effect of over 55% in size
#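 Chicken DT40 Tdp1-/- cells complemented with human TDP1, 400 cells/well, exposed to compounds plus 20 nM camptothecin for at least 48 h at 37 C; viability read as ATP content by CellTiter-Glo luminescence.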
# HT1080NT lethal: qHTS for induction of synthetic lethality in tumor cells producing 2HG: qHTS for the HT-1080-NT fibrosarcoma cell line; AID 686970, 2013; Potency, µM (titrated, usually from 46.1 µM), without a hit: at the highest dose activity, negative = less viability, actives largely listed as cytotoxic; 360,000 compounds, 1.6% hits; HT-1080-NT fibrosarcoma viability, CellTiter-Glo ATP luminescence, 48 h;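 note: NT is the 2HG producing partner of a matched IDH1 knockdown line; potency is the fitted concentration of half-maximal effect; 0% = DMSO-treated cells and -100% = media-only wells without cells; nearly all actives have a fitted effect of over 55% in size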
#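 Fibrosarcoma NT cells, 750 per well in 5% FBS RPMI, were exposed to compound for 48 hours. Viability: CellTiter-Glo luminescence.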
# DT40 TDP1 no CPT: qHTS for Inhibitors of human tyrosyl-DNA phosphodiesterase 1 (TDP1): qHTS in cells in absence of CPT. DT40 Tdp1-/- hTDP1 cells, no CPT, ATP luminescence, 48 h. Potency, µM (top dose mostly 46.2 µM), without a hit: top-dose activity change, negative = growth inhibition, hits mostly inhibitors. 420,000 compounds, 15% hits. AID 686978, 2013; note: potency is the fitted concentration of half-maximal effect; nearly all actives have a fitted effect of over 55% in size
#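 Growth of hTDP1-complemented DT40 Tdp1-knockout cells is measured by ATP luminescence after at least 48 hr compound exposure at 37 °C, with DMSO substituting for the 20 nM CPT used in the parallel screen.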
# Active calls of the source: *; u = inconclusive; x = not tested or not shown; [ ] = remark or other dose. The entries come from a sample that favours hits as a whole. Unless noted, calls come from the whole dose curve; as a rule, active = well fitted curve in the direction sought with a large enough effect; inconclusive = small, poorly fitted or top-dose-only effect, or another doubt; inactive = no such curve, though single readings can be large; an effect the other way counts as inactive or inconclusive. Unless noted, % is set by controls: 0 for no effect and ±100 for the full control effect.
SMILES,ALOX12 inh,HT1080 IDH1KD tx,IL1B secr inh,DT40 TDP1 CPT,HT1080NT lethal,DT40 TDP1 no CPT
O=C(CCN1CCN(c2cnccn2)CC1)Nc1cc(Cl)ccc1Cl,-2%,x,x,x,x,x
COCCNC(=O)C[C@@H]1C[C@H]2O[C@H](CNC(=O)Nc3cccnc3)[C@@H](O)[C@H]2O1,-9%[176 µM],x,x,x,x,x
CC(=O)N(CCN(C(C)=O)c1ccccc1)c1ccccc1,0%,-7%,-11,-18%,-3%,-2%
COC(=O)CC1C(=O)NCCN1S(=O)(=O)c1cc(Cl)ccc1Cl (stereo unspecified),-11%,x,x,x,x,x
CCc1cc(/C(Cc2cscn2)=N\O)c(O)cc1O,-6%,-7%,31,-11%,-4%,u
O=C(Nc1ccc2c(c1)[nH]c(=O)c1ccccc12)C(F)(F)F,0%,-7%,-9,u,1%,-26%
COC(=O)c1ccc(C(=O)NCC2CCCCC2)cc1,-3%,x,x,x,x,x
CC[C@H]1OC(=O)[C@H](C)[C@@H](O[C@H]2C[C@@](C)(OC)[C@@H](O)[C@H](C)O2)[C@H](C)[C@@H](O[C@@H]2O[C@H](C)C[C@H](N(C)C)[C@@H]2O)[C@](C)(OC)C[C@@H](C)C(=O)[C@H](C)[C@@H](O)[C@]1(C)O,-9%[57.4 µM],x,x,x,x,x
O=C(N/N=C/C=C/c1ccccc1)c1ccccn1,216%,u,-28,3%,24%,0%
CCOC(=O)c1c(NC(=O)CN2CCCCC2)sc2c1CCN(C(=O)OCC)C2,18%,u,-86*,u,u,u
CC(C)Cc1cc(C(=O)NCC2(c3ccccc3F)CCCC2)on1,27%,x,x,x,x,x
Cc1cc(C)cc(NC(=S)NCCO)c1,14µM*,x,x,x,x,x
COc1ccc(Cc2c(C(C)(C)C)nc3ccc(C)cn23)c(C)c1,u,u,-14,15µM*,u,13µM*
Cn1cccc1CN[C@H]1[C@H](O)[C@@H](N2CCC(C(N)=O)CC2)[C@@H]2OC[C@H]1O2,56%[176 µM],x,x,x,x,x
O=C(NCCC1CCCCN1S(=O)(=O)c1cccs1)C(=O)Nc1ccccc1F (stereo unspecified),-6%,6%,4,u,5%,23µM*
NC(=O)c1cc(Br)cc2c3c([nH]c12)CCCC3,u,u,-81*,18µM*,u,23µM*
COc1ccc(OC)c(-c2nc3c(C)cccc3cc2CN2CCN(C)CC2)c1,21%,x,x,x,x,x
CCCN1CCC(=O)N([C@H](CSc2ccc(C)cc2)Cc2ccccc2)CC1,9%,-8%,-17,29µM*,-25%,u
COc1ccc(N=Cc2sc(O)c3ccccc23)cc1,u,-5%,-83*,u,-11%,u
COC(=O)C1=CN(c2ccc(OC)cc2)C(N)=C(C#N)C1c1cccc2ccccc12 (stereo unspecified),u,u,16,5.8µM*,u,5.2µM*
Cn1cc(-c2cc3n(n2)CCC(=O)N3CCCC(=O)NCc2ccccc2Cl)c2ccccc21,-37%,x,x,16µM*,x,13µM*
CC(C)Cn1c(N)c(C(=O)COC(=O)c2cccn2C)c(=O)n(C)c1=O,88%,0%,-21,15µM*,1%,16µM*
O=C(c1ccccc1)N(Cc1ccc2[nH]ccc2c1)C1CC1,-1%,x,x,x,x,x
COc1cc(CN2CCC(C)(NC(C)=O)CC2)cc(Nc2ccccc2)c1,13µM*,x,x,x,x,x
CC(C)Cc1ccc(CN2CCCC(NC(=O)c3cnc4ccccn4c3=O)C2)cc1 (stereo unspecified),-3%,-7%,20,23µM*,-11%,23µM*
SMILES,ALOX12 inh,HT1080 IDH1KD tx,IL1B secr inh,DT40 TDP1 CPT,HT1080NT lethal,DT40 TDP1 no CPT
CCCn1c(N/N=C\C=C\c2ccccc2)nc2c1c(=O)[nH]c(=O)n2C,-15%,0%,1,15µM*,1%,16µM*
O=C(Nc1cccc(S(=O)(=O)N2CCOCC2)c1)c1cccc(S(=O)(=O)N2CCCCC2)c1,13%,-4%,-1,u,1%,u
CCN1CCN(S(=O)(=O)c2cc(OCC(=O)NC3CCCCC3)c(C)cc2Cl)CC1,0%,-1%,u,23µM*,-4%,u
CCOC(=O)c1c(C)[nH]c(C(=O)COc2ccc3c(C)cc(=O)oc3c2)c1C,-8%,x,x,x,x,x
Cc1cccn2c(=O)c3cc(C(=O)N4CCOCC4)n(C)c3nc12,2%,0%,-3,14%,0%,-1%
COc1ccc(/C=C/CN2CCN(Cc3ccccc3)CC(O)C2)cc1 (stereo unspecified),4%,x,x,x,x,x
